Source: PubChem BioAssay (National Center for Advancing Translational Sciences (NCATS))
KB-3-1 tox = KB-3-1 parental cell cytotoxicity | KB-3-1 viability, CellTiter-Glo ATP luminescence, 72 h | AID 1347075 | 400,000 tested, 1.4% active | Potency, µM (highest dose often 46.1 µM), actives largely listed as cytotoxic; further: on the % scale 0 is the no-effect control and ±100 the full control effect; nearly all actives have a fitted effect of over 60% in size
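Cytotoxicity in the drug-sensitive parental line KB-3-1 was scored as loss of CellTiter-Glo luminescence following 72 h incubation with compound. Values come from curve fitting of normalized concentration-response data.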
SW480 rerep = inducers of DNA re-replication in SW480 colon cancer cells; SW480 DNA re-replication, Hoechst DNA content imaging, 48 h; Potency, µM (series often up to 46.1 µM), without a hit: top-dose re-replication activation, hits mostly activators; 340,000 tested, 1.8% active; further: % of control where 0% means no effect; nearly all actives have a fitted effect of over 55% in size
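Readout is total intensity of Hoechst-stained nuclei, excited at 405 nm and collected at 500-530 nm. Compound treatment lasted 48 hr at 37 C in 5% CO2 before staining.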
KB-V1 MDR tox = kills drug-selected multidrug resistant KB-V1 cells. KB-V1 MDR cells viability, CellTiter-Glo, 72 h. Potency, µM (doses to about 46.1 µM), hits mostly cytotoxic. 400,000 tested, 3.4% active; further: on the % scale 0 is the no-effect control and ±100 the full control effect; nearly all actives have a fitted effect of over 60% in size
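Compound-treated KB-V1 multidrug-resistant cells, 72 h, 37 degrees C; viability by CellTiter-Glo. Fitted qHTS curves give the values.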
MCF10A rerep = DNA re-replication induction in MCF 10a cells. MCF 10A DNA re-replication, Hoechst nuclear intensity, 48 h. Potency, µM (series often up to 46.1 µM), for inactives: at the highest dose activity, positive = re-replication, most hits filed as activators. 350,000 tested, 2.9% active; further: % of control where 0% means no effect; nearly all actives have a fitted effect of over 50% in size
ELG1 repair inh = ELG1-dependent DNA repair inhibition; Potency, µM (highest dose often 46.1 µM), inactives show at the highest dose activity change, negative = inhibition, actives largely listed as inhibitors; HEK293T ELG1-luciferase reporter, luminescence, 16 h; DNA damage induced by 5-fluorouridine; 330,000 tested, 2.3% active; AID 504467; further: on the % scale 0 is the no-effect control and ±100 the full control effect; nearly all actives have a fitted effect of over 55% in size
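Cells (2,000 per well) received 5-fluorouridine plus test compound or DMSO and were incubated 16 hr at 37 °C, 5% CO2. Luciferase activity was read by luminescence 30 min after ONE-Glo addition; signal suppression marked inhibition of damage-induced ELG1 function.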
Starred values were filed as active, the others as inactive; i = inactive; ? = inconclusive; . = no result shown; [ ] = dose if it differs, or a comment. Shown are actives, neighbours in structure and some others; about 8.1% of the full set was active somewhere. The call rests on the fitted dose curve; in most records, active means well fitted curve in the direction sought with a large enough effect; inconclusive means small, poorly fitted or top-dose-only effect, or another doubt; inactive means no such curve, though single readings can be large; an effect the other way counts as inactive or inconclusive. Potency means the concentration at half of the fitted maximal effect.

SMILES	KB-3-1 tox	SW480 rerep	KB-V1 MDR tox	MCF10A rerep	ELG1 repair inh
Cc1ccc(C2=NC3(CCCC3)N=C2SCC(=O)Nc2ccc3c(c2)OCCO3)cc1	i	21µM*	i	?	?
O=C(NCC(=O)N1CC=C(c2ccccc2)CC1)c1ccccc1Br	?	-26%	?	8.2µM*	-24%
CCCCc1c(-c2ccccc2OC)ncn1CCc1cccc(Cl)c1	?	.	15µM*	.	.
COC(=O)C1CCN(C(=O)c2ccc(Cl)c(S(=O)(=O)NCc3ccco3)c2)CC1	i	0%	i	-1%	-3%
CCOc1ccc(N2C(=O)CC(Sc3nc(C)cc(C)c3C#N)C2=O)cc1 (stereo not drawn)	i	-2%	?	2%	0%
CNC(=O)c1ccc(=O)n(Cc2cccc(C(F)(F)F)c2)c1	i	-15%	i	-34%	-9%
Cc1ccc(CCNC(=O)CCNS(=O)(=O)c2ccc3c(c2)oc(=O)n3C)cc1	i	-4%	i	-20%	-13%
Nc1ccc2nc(N)sc2c1	i	0%	i	1%	.
NC(=S)N/N=C/c1ccc(-c2cc(Cl)ccc2Cl)o1	i	-3%	7.3µM*	0%	?
CCCC12CN3CC(C)(CN(C1)C3c1ccc(CC)cc1)C2=O (stereo not drawn)	i	.	i	.	.
CCOc1ccc2c(c1)C(C)=CC(C)(C)N2S(=O)(=O)c1ccc(NC(C)=O)cc1	1.6µM*	?	1.3µM*	?	?
CCc1ccc(NC(=O)C2CCN(c3ncnc4c3nc3n4CCCCC3)CC2)cc1	i	-7%	i	15%	2.6µM*
CCn1c(N2CCN(CC(=O)c3c(C)n(C)c4ccc(OC)cc34)CC2)nc2c1c(=O)[nH]c(=O)n2C	21µM*	-5%	i	20%	?
O=C(/C=C/c1ccc(N2CCC(c3ccccc3)=N2)cc1)c1ccccc1	i	?	i	6.5µM*	?
COC(=O)c1cc(NC(=O)Cn2nc(-c3ccccc3)c3c(c2=O)CCCC3)cc(C(=O)OC)c1	i	.	i	.	.
O=C(COC(=O)c1ccc2c(c1)C(=O)N(c1cccc3ncccc13)C2=O)c1ccc(Cl)cc1	i	?	i	6.5µM*	-17%
Cc1cc(NC(=O)CSc2nc3c([nH]c4ccccc43)c(=O)n2-c2ccccc2F)no1	i	3%	i	2%	21µM*
CCS(=O)(=O)N1Cc2ccccc2CC1C(=O)NCC12CC3CC(CC(C3)C1)C2 (stereo not drawn)	i	15%	23µM*	5%	-5%
O=C(Cc1ccccc1F)Nc1cc(S(=O)(=O)N2CCCCC2)ccc1N1CCOCC1	i	.	i	.	.
NC(=NCCc1ccc(Cl)cc1)NS(=O)(=O)c1ccccc1	i	12%	i	0%	12%
CN1C(=O)C(C)(C)c2cc(S(=O)(=O)N3CCC(C(=O)NCc4ccc(F)cc4)CC3)ccc21	i	-10%	i	3%	17%
O=C(/C=C/c1ccncc1)c1ccc2c(c1)OCCO2	23µM*	?	?	?	?
COc1ccc(-c2cc(C(F)F)n3ncc(C(=O)Nc4cc(OC)ccc4OC)c3n2)cc1	i	.	i	.	.
O=C(Cn1nc(-c2ccccc2)c2c(c1=O)CCCC2)Nc1ccc(F)c(Cl)c1	23µM*	.	?	.	.
COc1ccc(S(=O)(=O)N(C)CC(=O)Nc2ccc(C)cc2)cc1OC	i	-11%	?	-18%[9.22 µM]	5%
SMILES	KB-3-1 tox	SW480 rerep	KB-V1 MDR tox	MCF10A rerep	ELG1 repair inh
COc1ccc(-c2nc3ccccc3c(=O)n2NC(=O)Cc2ccccc2)cc1	i	-8%	15µM*	2%	0%
CCc1c(C)sc(NC(=O)C2CC2c2ccccc2)c1C(N)=O (stereo not drawn)	i	17%	6.5µM*	?	?
O=C1CCCN1c1ccc(S(=O)(=O)N2CCC(c3ccccc3)CC2)cc1	i	-4%	2.6µM*	3%	?
COc1ccc(-c2nc3ccccc3[nH]2)cc1	?	11%	?	-2%	?
CCN1CCN(c2ccc(S(=O)(=O)N3CCCCC3)cc2NC(=O)Cc2ccc(OC)cc2)CC1	i	0%	i	?	3%
Cc1cccc(C)c1NC(=O)CN(C)C(=O)c1ccc(-n2cncn2)c([N+](=O)[O-])c1	i	1%	i	5%	9%
